Assay results from PubChem BioAssay (NCATS).
Inconclusive results are not listed. Values without a mark were called inactive. Active and inactive are the calls of the source. Unless noted, calls follow the shape of the full dose curve.

tested on: not listed separately; assay: qHTS for Inhibitors of the Functional Ribonucleoprotein Complex (vRNP) of Lymphocytic Choriomeningitis Arenaviruses (LCMV): Viability assay - alamar blue signal for LCMV Primary Screen (AID 1347085; calls by dose curve; tested in HEK293 reporter line; also: nearly all actives have a fitted effect of over 80% in size); conditions: alamar blue viability counter-screen, LCMV vRNP screen cells; series mostly up to 57.5 µM; activity change, negative = lower viability: at the top concentration
% is scaled to controls: 0 for no effect and ±100 for the full control effect; potency is read from the fitted curve at half-maximal effect.

In order of rising “activity change, negative = lower viability” value:
1. O=c1c(O)c(-c2ccccc2)oc2ccccc12  -38.2%
2. COc1cc2c(oc(=O)c3cc(C)cc(OC)c32)c2c(C3OC(C)C(O)C(C)(O)C3O)ccc(O)c12 (stereo not drawn)  -37.3%
3. C[C@H](NC(=O)C(C#N)=Cc1cccc(Br)n1)c1ccccc1  -35.5%
4. CC/C=C\[C@H](O)[C@H](O)C1=C(C)C(=O)[C@]2(O1)C(=O)N[C@@](OC)(C(=O)c1ccccc1)C2O (stereo partly drawn)  -32.8%
5. COc1cc(C(=O)O[C@H]2C/C(C)=C/CC[C@@]3(C)O[C@@H]3[C@H](O)[C@@H]2C(C)C)cc(OC)c1OC  -28.6%
6. OC1c2ccccc2N=C2CCCN21 (stereo not drawn)  -28%
7. COc1cc2c(cc1OC)-c1cc3cc(OC)c(OC)cc3c(=O)n1CC2  -27.2%
8. C=C1CCC2C(C)(C)[C@H](O)CC[C@@]2(C)[C@@H]1COc1cc(=O)oc2ccccc12 (stereo partly drawn)  -26.6%
9. CC=CC(C)=CC(C)C(=O)CC(O)CC1CC(=O)NC(=O)C1 (stereo not drawn)  -25.8%
10. O=C(C=Cc1ccccc1O)c1ccccc1O  -25.4%
11. COc1cc2c(cc1OC)[C@@H]1Cc3ccc(OC)c(OC)c3CN1CC2  -23.5%
12. CC1(C)CCC[C@@]2(C)C1CC[C@@](C)(O)[C@@H]2CC[C@@](C)(O)C1CO1 (stereo partly drawn)  -20.9%
13. Nc1ncn([C@@H]2O[C@H](CO)[C@@H](O)[C@@H]2O)c(=O)n1  -15.9%
14. COc1cc2c(cc1OC)C(C)N(Cc1ccc3c(c1)OCO3)CC2 (stereo not drawn)  -14.5%
15. Nc1nc(F)nc2c1ncn2[C@@H]1O[C@H](COP(=O)(O)O)[C@@H](O)[C@H]1O  -8.09%
16. CN(Cc1nc2c(N)nc(N)nc2[nH]c1=O)c1ccc(C(=O)NC(CCC(=O)O)C(=O)O)cc1 (stereo not drawn)  -6.12%
17. C=C1C(=O)O[C@H]2[C@H]1[C@H](OC(=O)/C(C)=C\C)C[C@]1(CO1)[C@@H]1[C@H](OC(C)=O)C=C(C)[C@]21O  -1.74%
18. Cc1nccc2c1[nH]c1ccc(Br)cc12  -0.543%
19. COc1ccc(-c2cc(=O)c3c(OC)c(OC)c(OC)c(OC)c3o2)cc1  -0.057%
20. O=C1NC(=O)C(=Cc2ccc(-c3ccc(F)cc3O)o2)S1  15.5%

With `OCC1OC(n2cnc3c(NCc4ccccc4O)ncnc32)C(O)C1O` (stereo not drawn) the Potency was 4.47 µM (active).
For `Cc1ccc([C@@H]2O[C@H](CO)[C@@H](O)[C@H](O)[C@@H]2O)cc1Cc1ccc(-c2ccc(F)cc2)s1`, the Potency was 34.3 µM (active).
In the case of `CC=C(C(=CC)c1ccc(O)cc1)c1ccc(O)cc1`, the Potency is reported as 2.43 µM (active).
With `C[C@]12CC[C@@H]3c4ccc(O)cc4CC[C@H]3[C@H]1C[C@@H](O)[C@H]2O` the Potency was 9.68 µM (active).
In the case of `COc1cc2c(Nc3ccc(Cl)c(Cl)c3F)ncnc2cc1OCC1C[C@@H]2CN(C)C[C@H]2C1`, the Potency is reported as 1.93 µM (active).
In the case of `COc1ccc(Cc2ccc(NC(N)=O)cc2)cc1-c1cccc(Cl)c1`, the Potency is reported as 9.68 µM (active).
For `NS(=O)(=O)OC[C@@H]1C[C@@H](n2ccc3c(N[C@H]4CCc5ccccc54)ncnc32)C[C@H]1O`, the Potency was 13.7 µM (active).

For `O=C1NC(=O)C(=Cc2ccc3nccnc3c2)S1`, the “activity change, negative = lower viability” value was 5.18% [at 24.7 µM].

target: Nucleoprotein (Lymphocytic choriomeningitis virus (strain Armstrong)) (UniProt P09992); assay: qHTS for Inhibitors of the Functional Ribonucleoprotein Complex (vRNP) of Lymphocytic Choriomeningitis Arenaviruses (LCMV): LCMV Primary Screen - GLuc reporter signal (AID 1347086); conditions: LCMV minigenome vRNP cell assay, Gaussia luciferase reporter; series mostly up to 57.5 µM; activity change, negative = inhibition: at the top concentration; also: nearly all actives have a fitted effect of over 70% in size
Sequence (P09992 whole entry, looked up): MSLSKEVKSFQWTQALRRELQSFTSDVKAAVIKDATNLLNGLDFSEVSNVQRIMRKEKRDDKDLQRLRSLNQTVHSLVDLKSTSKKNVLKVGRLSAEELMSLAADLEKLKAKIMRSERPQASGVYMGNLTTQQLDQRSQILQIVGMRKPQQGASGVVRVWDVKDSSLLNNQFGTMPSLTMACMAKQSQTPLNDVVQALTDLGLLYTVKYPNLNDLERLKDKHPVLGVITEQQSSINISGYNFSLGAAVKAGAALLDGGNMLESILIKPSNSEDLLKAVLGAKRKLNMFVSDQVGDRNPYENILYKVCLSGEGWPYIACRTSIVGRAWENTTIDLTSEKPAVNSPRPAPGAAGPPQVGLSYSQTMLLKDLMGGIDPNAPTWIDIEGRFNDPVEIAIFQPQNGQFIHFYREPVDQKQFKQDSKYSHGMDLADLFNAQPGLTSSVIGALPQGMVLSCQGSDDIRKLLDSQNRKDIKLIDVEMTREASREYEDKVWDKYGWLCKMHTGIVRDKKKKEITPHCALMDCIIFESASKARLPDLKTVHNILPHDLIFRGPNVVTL

In order of falling “activity change, negative = inhibition” value:
1. COc1ccc(-c2cc(=O)c3c(OC)c(OC)c(OC)c(OC)c3o2)cc1  38.9%
2. COc1cc2c(cc1OC)[C@@H]1Cc3ccc(OC)c(OC)c3CN1CC2  29.7%
3. Nc1nc(F)nc2c1ncn2[C@@H]1O[C@H](COP(=O)(O)O)[C@@H](O)[C@H]1O  26.9%
4. COc1cc2c(cc1OC)C(C)N(Cc1ccc3c(c1)OCO3)CC2 (stereo not drawn)  18.6%
5. CN(Cc1nc2c(N)nc(N)nc2[nH]c1=O)c1ccc(C(=O)NC(CCC(=O)O)C(=O)O)cc1 (stereo not drawn)  15.3%
6. CC1(C)CCC[C@@]2(C)C1CC[C@@](C)(O)[C@@H]2CC[C@@](C)(O)C1CO1 (stereo partly drawn)  0.536%
7. O=C1NC(=O)C(=Cc2ccc(-c3ccc(F)cc3O)o2)S1  -0.448%
8. Cc1nccc2c1[nH]c1ccc(Br)cc12  -5.89%
9. C[C@H](NC(=O)C(C#N)=Cc1cccc(Br)n1)c1ccccc1  -6.96%
10. COc1cc(C(=O)O[C@H]2C/C(C)=C/CC[C@@]3(C)O[C@@H]3[C@H](O)[C@@H]2C(C)C)cc(OC)c1OC  -7.57%
11. C=C1C(=O)O[C@H]2[C@H]1[C@H](OC(=O)/C(C)=C\C)C[C@]1(CO1)[C@@H]1[C@H](OC(C)=O)C=C(C)[C@]21O  -11.7%
12. COc1cc2c(oc(=O)c3cc(C)cc(OC)c32)c2c(C3OC(C)C(O)C(C)(O)C3O)ccc(O)c12 (stereo not drawn)  -16.9%
13. CC/C=C\[C@H](O)[C@H](O)C1=C(C)C(=O)[C@]2(O1)C(=O)N[C@@](OC)(C(=O)c1ccccc1)C2O (stereo partly drawn)  -22.7%
14. O=c1c(O)c(-c2ccccc2)oc2ccccc12  -26.1%
15. Nc1ncn([C@@H]2O[C@H](CO)[C@@H](O)[C@@H]2O)c(=O)n1  -27.5%
16. C=C1CCC2C(C)(C)[C@H](O)CC[C@@]2(C)[C@@H]1COc1cc(=O)oc2ccccc12 (stereo partly drawn)  -27.9%
17. COc1cc2c(cc1OC)-c1cc3cc(OC)c(OC)cc3c(=O)n1CC2  -32.9%
18. CC=CC(C)=CC(C)C(=O)CC(O)CC1CC(=O)NC(=O)C1 (stereo not drawn)  -33.6%

For `O=C1NC(=O)C(=Cc2ccc3nccnc3c2)S1`, the “activity change, negative = inhibition” value was 1.75% [at 24.7 µM].

For `COc1cc2c(Nc3ccc(Cl)c(Cl)c3F)ncnc2cc1OCC1C[C@@H]2CN(C)C[C@H]2C1`, the Potency was 2.43 µM (active).
